Hits are enriched below; roughly 2.4% of the tested compounds scored in any of these assays.
POLB inh = DNA polymerase beta (human) inhibition | Pol beta primer extension/strand displacement, fluorescence kinetic | Potency, µM (series often up to 114 µM), for inactives: at the highest dose activity change, negative = inhibition, most hits filed as inhibitors | 340,000 tested, 1.3% active | AID 485314; also: potency is read from the fitted curve at half-maximal effect; % is scaled to controls: 0 for no effect and ±100 for the full control effect
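Values derive from four-parameter Hill fits of normalized kinetic data: reads at 0 and 10 min following addition of 50 nM substrate to 10 nM Pol beta preincubated 15 min with compound.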
FEN1 inh = blocks human flap endonuclease 1; P39748; Recombinant FEN1 flap cleavage, fluorescence, 15 min; Potency, µM (highest dose often 114 µM), inactives show at the top dose activity change, negative = inhibition, usual class: inhibitors; 390,000 tested, 0.35% active; also: potency is read from the fitted curve at half-maximal effect; % is scaled to controls: 0 for no effect and ±100 for the full control effect; nearly all actives have a fitted effect of over 65% in size
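With each library titrated from low to high concentration, compounds met 10 nM FEN1 for 15 min at room temperature before 50 nM substrate was added; readings at 0 and 15 min fed four-parameter Hill curve fits.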
Pol eta inh-1 = inhibitors of human DNA polymerase eta. Q9Y253. recombinant Pol eta, fluorescent DNA replication assay. Potency, µM (series often up to 114 µM), for the others: at the highest dose activity change, negative = inhibition, usual class: inhibitors. 390,000 tested, 1.2% active. AID 588591; also: potency is read from the fitted curve at half-maximal effect; % is scaled to controls: 0 for no effect and ±100 for the full control effect
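Fluorescent replication assay: 50 nM final substrate added after a 15 min room-temperature compound preincubation with 10 nM enzyme. Signal taken at 0 min and again at 10 min.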
Pol iota inh = blocks human DNA polymerase iota activity | Q9UNA4 | Pol iota fluorescent replication assay, 10 min | Potency, µM (series often up to 115 µM), inactives show at the highest dose activity, negative = inhibition, hits mostly inhibitors | 390,000 tested, 1% active; also: potency is read from the fitted curve at half-maximal effect
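Fluorescent replication assay read twice, at 0 min and 10 min after adding 50 nM (final) substrate. Enzyme (10 nM) and compounds were first incubated 15 min at room temperature; enzyme-free buffer wells were negative controls.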
Pol kappa inh-1 = blocks human DNA polymerase kappa activity; 400,000 tested, 0.53% active; Q9UBT6; AID 588579; purified Pol kappa, fluorescent DNA synthesis assay, 10 min; Potency, µM (top dose mostly 107 µM), for the others: at the highest dose activity, negative = inhibition, actives largely listed as inhibitors; also: potency is read from the fitted curve at half-maximal effect; % is scaled to controls: 0 for no effect and ±100 for the full control effect
Target sequence (Q9UBT6 whole entry, looked up): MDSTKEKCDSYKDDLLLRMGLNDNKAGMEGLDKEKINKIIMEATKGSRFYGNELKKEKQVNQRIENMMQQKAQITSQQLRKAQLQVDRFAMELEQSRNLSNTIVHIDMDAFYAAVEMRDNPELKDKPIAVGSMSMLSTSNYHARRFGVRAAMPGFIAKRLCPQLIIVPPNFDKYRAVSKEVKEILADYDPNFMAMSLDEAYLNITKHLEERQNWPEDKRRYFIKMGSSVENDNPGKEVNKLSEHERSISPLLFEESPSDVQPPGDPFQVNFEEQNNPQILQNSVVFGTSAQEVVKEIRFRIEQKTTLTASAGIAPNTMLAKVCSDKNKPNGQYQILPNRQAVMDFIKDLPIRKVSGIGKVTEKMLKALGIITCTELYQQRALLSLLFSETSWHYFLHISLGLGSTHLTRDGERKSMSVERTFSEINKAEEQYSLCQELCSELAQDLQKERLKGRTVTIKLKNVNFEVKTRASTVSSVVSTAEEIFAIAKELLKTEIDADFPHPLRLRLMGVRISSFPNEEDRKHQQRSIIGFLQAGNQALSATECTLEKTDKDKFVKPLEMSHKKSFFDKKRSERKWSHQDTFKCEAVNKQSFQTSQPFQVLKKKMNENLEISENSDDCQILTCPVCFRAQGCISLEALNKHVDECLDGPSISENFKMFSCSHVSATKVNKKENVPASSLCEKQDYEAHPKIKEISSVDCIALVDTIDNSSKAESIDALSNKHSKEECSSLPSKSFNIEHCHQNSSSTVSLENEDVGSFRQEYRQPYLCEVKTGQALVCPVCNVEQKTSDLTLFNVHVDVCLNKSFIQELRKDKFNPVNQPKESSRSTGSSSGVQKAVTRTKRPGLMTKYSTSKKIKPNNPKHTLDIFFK
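Kinetic fluorescence screen: compound preincubated 15 min RT with 10 nM enzyme; 50 nM substrate (final) initiates; reads at 0/10 min.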
WRN inhibitor = WRN helicase (human) inhibition. WRN helicase unwinding, fluorescent forked duplex, kinetic. AID 651768. Q14191. Potency, µM (highest dose often 114 µM), for the others: top-dose activity change, negative = inhibition, usual class: inhibitors. 360,000 tested, 0.46% active; also: potency is read from the fitted curve at half-maximal effect; % is scaled to controls: 0 for no effect and ±100 for the full control effect; nearly all actives have a fitted effect of over 55% in size
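Fluorescence dequenching readout, ex 525 nm/em 598 nm, kinetic mode: forked duplex DNA (100 nM final) with adjacent fluorophore and quencher unwound by WRN (20 nM final) with 2 mM ATP. Compound preincubation 15 min, room temperature.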
GALK inh confirm = galactokinase (human) inhibition, confirmation | shares compounds with Pol eta inh-1 | purified GALK, Kinase-Glo ATP depletion luminescence | Potency, µM (top dose mostly 115 µM), without a hit: at the top dose activity, negative = inhibition, hits mostly inhibitors | 150 tested, 70% active | AID 2015
GALK redox cs = redox cycling activity in phenol red-HRP assay; shares compounds with Pol eta inh-1; Phenol red-HRP H2O2 redox cycling, absorbance 600 nm; Potency, µM (doses to about 115 µM), for inactives: at the highest dose activity change, negative = H2O2 signal, actives largely listed as inhibitors; 150 tested, 40% active; AID 2035
HEK293 tox = reduces HEK-293 cell viability in GALK counter-screen | shares compounds with Pol eta inh-1 | HEK-293 viability, ATP luminescence (CellTiter-Glo), 24/48 h | Potency, µM (series often up to 46.1 µM), for inactives: at the top dose activity change, negative = cytotoxicity, usual class: inhibitors | 170 tested, 10% active | AID 2547; also: potency is read from the fitted curve at half-maximal effect; % is scaled to controls: 0 for no effect and ±100 for the full control effect
Pol kappa inh-2 = confirmation of human DNA polymerase kappa inhibitors; shares compounds with Pol eta inh-1; purified Pol-kappa, fluorescent strand-displacement substrate; Potency, µM, hits mostly inhibitors; 920 tested, 76% active; also: potency is read from the fitted curve at half-maximal effect
Pol eta inh-2 = Pol eta (human) inhibition, cherry-pick confirmation | shares compounds with Pol eta inh-1 | Pol eta primer extension, TAMRA/BHQ fluorescence, 10 min | Potency, µM, usual class: inhibitors | 2,600 tested, 64% active | AID 720502; also: potency is read from the fitted curve at half-maximal effect
* marks the source's active call; other numbers are inactive results; ? = inconclusive; . = no result given; [ ] = another dose, or the depositor's remark. Calls follow the shape of the dose curve; as a rule, active = well fitted curve in the direction sought with a large enough effect; inconclusive = small, poorly fitted or top-dose-only effect, or another doubt; inactive = no such curve, though single readings can be large; an effect the other way counts as inactive or inconclusive.

SMILES | POLB inh | FEN1 inh | Pol eta inh-1 | Pol iota inh | Pol kappa inh-1 | WRN inhibitor | Pol eta inh-2 | others
Cc1ccccc1NS(=O)(=O)c1ccc2[nH]cc(C(=O)N3CCCCC3)c(=O)c2c1 | ? | -9.4% | 44.7µM* | ? | -11.2%[60.1 µM] | . | 75.7*
Cc1c(Cl)ccc2c(C(=O)O)cc(-c3ccccc3)nc12 | -22.4% | 2.0% | 12.4% | ? | -10.0% | -7.0%[11.6 µM] | .
Cc1c(C#N)c(O)[nH]c(=O)c1N=Nc1ccc(S(N)(=O)=O)cc1 | 7.2% | -26.2% | 25.1µM* | ? | -41.3% | ? | 84.9* | Pol kappa inh-2=?
O=C(CSc1ccc2nnc(-c3ccc(F)cc3)n2n1)NCc1ccco1 | ? | 1.9% | 2.4% | ? | -19.8% | -24.5% | .
COc1ccc2cc(-c3nc4ccc(C(=O)O)cc4[nH]3)c(=O)oc2c1 | ? | -19.2% | 44.7µM* | ? | -8.2%[60.1 µM] | . | ? | Pol kappa inh-2=21.2*
O=C(O)c1cc([N+](=O)[O-])c(Sc2nc3ccccc3[nH]2)c([N+](=O)[O-])c1 | 8.1% | 15.6% | ? | ? | -6.5% | ? | .
O=c1[nH]c(Nc2ccccc2)cc2cc(Br)ccc12 | . | -15.4% | 39.8µM* | ? | ? | -7.7%[57.1 µM] | ?
CCN(C(=O)COC(=O)c1ccc(=O)n(Cc2ccccc2)n1)C1CCS(=O)(=O)C1 (centres undefined) | . | 2.0% | -11.0% | 15.8% | -1.1% | 9.3% | .
CCS(=O)(=O)C1=NSC2=NC(=O)/C(=C\c3ccc(OC(=O)c4ccco4)c(OC)c3)C(=N)N21 | 27.1% | -8.1% | ? | ? | 2.1% | -28.5% | .
CC(=O)n1cc(N(C(=O)CCl)c2ccc(Cl)cc2)c2ccccc21 | 15.2% | -0.3% | 28.2µM* | ? | -14.6% | -12.9% | ?
Cc1c(C)c2ccc(O[C@@H]3O[C@H](CO)[C@H](O)[C@H](O)[C@H]3O)cc2oc1=O | 6.2% | -2.2% | -10.6% | -4.6% | 14.9% | 3.8% | .
CN(CCc1cnn(C)c1)C(=O)C1CCC(=O)N(CC2CCCCC2)C1 (centres undefined) | 0.8% | -11.2% | -2.5% | 2.1% | 1.0% | -1.0% | .
O=C(/C=C/c1ccco1)c1cccc([N+](=O)[O-])c1 | . | -8.5% | 20µM* | 50.1µM* | ? | ? | ?
COc1cc(/C=C2/C(C)=C(C#N)c3nc(N)c(C#N)c(C)c32)ccc1OCC(=O)O | ? | ? | 17.8µM* | ? | 89.1µM* | ? | 30.1*
O=C(O)c1ccc(CNc2ccccc2C(=O)O)cc1 | 11.2µM* | -4.1% | ? | ? | ? | -20.4%[57.1 µM] | ?
O=C(NCc1ccccn1)c1ccc(Cn2c(=S)[nH]c3ccc(Br)cc3c2=O)cc1 | -24.8% | -6.7% | -7.5% | 179.8% | -2.4% | -12.1% | .
COc1ccc(NC(=S)N2CCC(Cc3ccccc3)CC2)cc1OC | 15.7% | -1.0% | -15.7% | 45.6% | 0.4% | -1.1% | .
COc1cccc(Nc2nn3c(=O)c4ccccc4nc3s2)c1 | . | ? | 50.1µM* | -17.9% | 14.2% | . | ?
CC(=C/c1ccco1)/C=N/NC(=O)Cc1cccn1C | 9.5% | 12.2% | ? | 56.2µM* | ? | -12.9%[11.6 µM] | . | Pol kappa inh-2=42.3*
Cc1ccc(S(=O)(=O)N(C)c2ccc(OCC(=O)OCc3cccc(Br)c3)cc2)cc1 | . | -11.6% | -14.4% | -2.6% | -18.2% | -2.3% | .
O=C(Cn1ncc2c3ccccc3n(Cc3ccc(Cl)cc3)c2c1=O)NCCCc1ccccc1 | ? | -7.0% | -17.5% | 28.5% | -6.7% | . | .
CCn1c(SCC(=O)NCc2ccco2)nnc1-c1ccncc1 | -24.1% | . | . | . | . | . | .
COc1ccc(/C=N/N2CCN(C3c4ccccc4-c4ccccc43)CC2)cc1O | -10.8% | -22.1% | -8.1% | -4.3% | -7.1% | -31.4% | .
COc1cc(/C=N/Nc2ccc(C(=O)O)cc2)cc(OC)c1OC | 13.7% | -5.8% | -6.0% | 50.6% | 7.8% | -5.3% | .
COc1ccccc1Nc1cc2cc(Br)ccc2c(=O)[nH]1 | . | 1.1% | 20µM* | ? | 79.4µM* | -18.3%[57.1 µM] | 67.5*
SMILES | POLB inh | FEN1 inh | Pol eta inh-1 | Pol iota inh | Pol kappa inh-1 | WRN inhibitor | Pol eta inh-2 | others
O=C(O)CCN1C(=O)/C(=C\c2ccc(OCc3ccccc3)c(OCc3ccccc3)c2)SC1=S | -26.3% | 3.0% | ? | -8.0% | -1.0% | 0.4% | .
Cc1noc(NS(=O)(=O)c2ccc(NC(=O)c3ccc(Br)cc3)cc2)c1C | 0.2% | -13.0% | . | -6.9% | ? | . | . | Pol kappa inh-2=8.44*
O=c1[nH]c(Nc2ccccc2)cc2ccccc12 | 5.7% | ? | ? | 11.2µM* | -26.2% | -48.7%[57.1 µM] | . | GALK inh confirm=42.1µM*;GALK redox cs=21.1µM*;HEK293 tox=7.9%
Cc1ccc(S(=O)(=O)Cc2nc3ccccc3c(=O)[nH]2)cc1 | 3.5% | -9.6% | -3.1% | 0.8% | -1.8% | 5.6% | .
O=C(O)c1ccc(-n2[nH]c3c(c2=O)CCCC3)cc1 | 28.2µM* | 13.1% | 35.5µM* | ? | ? | -5.0%[57.1 µM] | ? | Pol kappa inh-2=23.8*
COc1ccc([C@H]2C[C@@H](n3cc(COC(=O)c4ccccc4)nn3)[C@H](O)CN2CC2CCCCC2)cc1 | . | . | -14.6% | . | . | 2.7% | .
O=C(Nc1cccc(-c2nc3cccnc3s2)c1)c1cccnc1Cl | 2.4% | -4.1% | 2.4% | 16.9% | -3.2% | 10.5% | .
Cc1occc1C(=O)N/N=C/C=C/c1ccc(N(C)C)cc1 | 0.3% | 3.8% | -13.6% | 19.7% | 5.1% | -0.4% | .
Cc1ccc(NC(=O)CCC(=O)c2ccc(Cl)s2)nc1 | . | -14.9% | 39.8µM* | ? | ? | -22.4% | . | Pol kappa inh-2=?
